Assay in all cases: NCI-60 one-dose screen, 48 h (100 = growth as untreated, 0 = no growth, -100 = all killed)
One test concerns NCI-H23 lung. The following applies: 10 µM unless noted.
In a further test the test system is NCI-H226 lung. The following applies: 10 µM unless noted.
The test system of a further test is NCI-H322M lung. The following applies: 10 µM unless noted.
In the next test the test system is HOP-62 NSCLC. The following applies: 10 µM unless noted.
In another test the test system is NCI-H460 lung. The following applies: 10 µM unless noted.
A further test relates to HOP-92 NSCLC. The settings on record: 10 µM.
A further test relates to A549/ATCC NSCLC. The following applies: 10 µM unless noted.
The test system of a further test is 786-0 renal. The following applies: 10 µM unless noted.
Another test relates to COLO 205 colon. The settings on record: 10 µM unless noted.
In the next test the test system is DU-145 prostate. The following applies: 10 µM unless noted.
The next test deals with K-562 leukemia. The following applies: 10 µM unless noted.
Another test deals with MALME-3M melanoma. The settings on record: 10 µM unless noted.
The subject of the next test is MDA-MB-231 breast. The settings on record: 10 µM unless noted.
For the next test, the system named is RXF 393 renal. The following applies: 10 µM unless noted.
For the next test, the system named is SF-268 CNS. The following applies: 10 µM unless noted.
The next test relates to SF-295 CNS. The following applies: 10 µM unless noted.
For the next test, the system named is SF-539 CNS. The settings on record: 10 µM unless noted.
The subject of another test is UACC-257 melanoma. The following applies: 10 µM unless noted.
The test system of another test is M14 melanoma. The following applies: 10 µM unless noted.

We go through 8 compounds from PubChem BioAssay (NCI).

Each structure is given as a SMILES string. The panel holds about 83,000 compounds, 20% with a hit somewhere; the sample as a whole holds those more often.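 For each line, cells grew in 96-well plates with the test compound present at a single concentration for 48 hours.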 Unmarked numbers belong to inactive results. Activity calls are given as the source filed them. Rule for the calls: active = growth percent below 10; inactive = the rest.

As for `Cc1nc2ncc(-c3ccc4ncnc(NCc5ccccc5)c4c3)cc2[nH]1`, the growth is 67.6% with NCI-H23 lung; 64.6% with NCI-H226 lung; 65.7% in the test on NCI-H322M lung; 38.9% with HOP-62 NSCLC; 89.2% in the test with NCI-H460 lung; 17.4% in the test with HOP-92 NSCLC. The growth in the test on A549/ATCC NSCLC is 77.5%; in the test on 786-0 renal, 48.3%; in the test on COLO 205 colon it was 84.4%; with DU-145 prostate it was 27.4%; in the test with K-562 leukemia, 84.2%; in the test with MALME-3M melanoma, 63.4%. In addition, the growth in the test with MDA-MB-231 breast was 24.4%; in the test on RXF 393 renal, -18.1% (active); with SF-268 CNS it was 37.6%; with SF-295 CNS, 61.5%; in the test with SF-539 CNS, 60.6%; in the test with UACC-257 melanoma it was 75.7%.

With `O=C(Nc1ccc2c(ccn2Cc2ccccn2)c1)c1cnccn1`, the growth in the test with NCI-H23 lung is 97%; with NCI-H226 lung it was 88.3%; in the test on NCI-H322M lung, 106%; with HOP-62 NSCLC, 72.7%; with NCI-H460 lung, 105%; in the test with HOP-92 NSCLC, 91.4%. In addition, the growth in the test on A549/ATCC NSCLC is 86.1%; in the test on 786-0 renal, 87.6%; with COLO 205 colon it was 120%; in the test on DU-145 prostate, 95.6%; with K-562 leukemia it was 107%; in the test on MALME-3M melanoma, 106%. Besides, the growth in the test on MDA-MB-231 breast is 86.7%; with RXF 393 renal, 47.8%; in the test on SF-268 CNS it was 84.1%; with SF-295 CNS it was 97.5%; in the test with SF-539 CNS, 96.4%; in the test on UACC-257 melanoma, 102%. Also, the growth with M14 melanoma was 106%.

For the compound `COc1cc(-c2nn(C(C)(C)C)cc2-c2ccnc(NCCCNS(=O)(=O)c3cccc(F)c3)n2)ccc1Cl`, the growth was 77.7% in the test on NCI-H23 lung; 69.4% in the test on NCI-H226 lung; 85.3% in the test with NCI-H322M lung; 65.4% in the test on HOP-62 NSCLC; 77.2% with NCI-H460 lung; 54.9% in the test with HOP-92 NSCLC. Besides, the growth in the test with A549/ATCC NSCLC is 50.7%; in the test with 786-0 renal, 69.7%; with COLO 205 colon it was 91.5%; in the test on DU-145 prostate it was 69.3%; in the test with K-562 leukemia it was 33.4%; in the test on MALME-3M melanoma it was 88.4%. The growth with MDA-MB-231 breast was 61%; with RXF 393 renal, -0.456% (active); in the test with SF-268 CNS it was 56.7%; in the test with SF-295 CNS, 83.7%; in the test on SF-539 CNS, 88.4%; in the test on UACC-257 melanoma, 97.4%. The growth with M14 melanoma was 80%.

For `COc1cc(-c2nn(C(C)(C)C)cc2-c2ccnc(NCCCNS(=O)(=O)c3ccc(C)cc3)n2)ccc1Cl`, the growth with NCI-H23 lung is 84.1%; in the test with NCI-H226 lung it was 70.9%; in the test on NCI-H322M lung it was 86%; in the test on HOP-62 NSCLC, 70.8%; with NCI-H460 lung, 86.7%; with HOP-92 NSCLC, 70.2%. Moreover, the growth is 59.7% in the test with A549/ATCC NSCLC; 83.2% in the test on 786-0 renal; 107% in the test on COLO 205 colon; 74% with DU-145 prostate; 57.7% with K-562 leukemia; 94.4% with MALME-3M melanoma. Moreover, the growth in the test on MDA-MB-231 breast was 58.4%; in the test on RXF 393 renal it was 4.95% (active); in the test on SF-268 CNS, 63.9%; in the test on SF-295 CNS, 88%; in the test with SF-539 CNS, 91.3%; in the test on UACC-257 melanoma, 94.6%. Moreover, the growth in the test on M14 melanoma is 90.5%.

For `CC(C)(O)c1cncc(-c2ccc3ncnc(NCc4ccccc4)c3c2)c1`, the growth was 71.1% in the test on NCI-H23 lung; 74.8% in the test on NCI-H226 lung; 102% in the test with NCI-H322M lung; 66% in the test on HOP-62 NSCLC; 97.6% with NCI-H460 lung; 72.3% in the test on HOP-92 NSCLC. The growth with A549/ATCC NSCLC is 85%; in the test with 786-0 renal, 76.3%; with COLO 205 colon, 113%; with DU-145 prostate, 62.7%; with K-562 leukemia, 103%; in the test on MALME-3M melanoma, 101%. The growth was 72.9% in the test with MDA-MB-231 breast; -7.38% (active) in the test on RXF 393 renal; 65% with SF-268 CNS; 85% in the test with SF-295 CNS; 85.3% in the test with SF-539 CNS; 95.5% with UACC-257 melanoma. For the same compound, the growth with M14 melanoma is 105%.

As to `CNC(=O)c1cc(-c2ccc(NC(=S)Nc3cc(C(F)(F)F)cc(C(F)(F)F)c3)cc2)nc2cccnc12`, the growth is 93.7% in the test with NCI-H23 lung; 87.8% in the test on NCI-H226 lung; 111% in the test with NCI-H322M lung; 79.2% with HOP-62 NSCLC; 92.1% in the test with NCI-H460 lung; 76.8% in the test with HOP-92 NSCLC. The growth in the test with A549/ATCC NSCLC is 88.3%; in the test on 786-0 renal it was 89.3%; in the test on COLO 205 colon it was 110%; in the test with DU-145 prostate, 84.9%; with K-562 leukemia, 94.9%; in the test with MALME-3M melanoma, 99.2%. The growth was 88.7% with MDA-MB-231 breast; 41.1% with RXF 393 renal; 88.2% with SF-268 CNS; 89.9% with SF-295 CNS; 92.1% with SF-539 CNS; 102% in the test with UACC-257 melanoma. Moreover, in the test with M14 melanoma, the growth was 98.5%.

`COc1c(N2CC3CCCNC3C2)c(F)cc2c(=O)c(C(=O)N/N=C/c3ccccc3)cn(C3CC3)c12` (centres undefined): the growth with NCI-H23 lung is 90.7%; with NCI-H226 lung, 103%; in the test on NCI-H322M lung it was 94%; with HOP-62 NSCLC, 96.6%; in the test with NCI-H460 lung it was 98.7%; with HOP-92 NSCLC it was 75.3%. Also, the growth in the test with A549/ATCC NSCLC is 101%; in the test with 786-0 renal, 66.6%; in the test with COLO 205 colon, 97.5%; in the test with DU-145 prostate it was 104%; in the test on K-562 leukemia, 54.1%; with MALME-3M melanoma, 94.1%. The growth in the test with MDA-MB-231 breast is 94.9%; in the test with SF-268 CNS it was 85.2%; in the test on SF-295 CNS, 104%; in the test on SF-539 CNS it was 83.7%; with UACC-257 melanoma it was 106%.

On to `Nc1nc(Nc2ccccc2SSc2ccccc2Nc2nc(N)nc(-c3ccc4ccccc4c3)n2)nc(-c2ccc3ccccc3c2)n1`, for which the growth with NCI-H23 lung was 49.9%; in the test with NCI-H226 lung, 59%; in the test with NCI-H322M lung it was 91.7%; in the test on HOP-62 NSCLC, 28.8%; with NCI-H460 lung it was 61.1%; in the test on HOP-92 NSCLC it was 92.4%. The growth in the test on A549/ATCC NSCLC is 2.94% (active); with 786-0 renal it was 82.6%; in the test with COLO 205 colon, 106%; in the test with DU-145 prostate, 60.7%; in the test on K-562 leukemia, 69.7%; with MALME-3M melanoma it was 93.1%. The growth with MDA-MB-231 breast is 60.9%; in the test with RXF 393 renal it was 79.5%; with SF-268 CNS, 74.9%; in the test with SF-295 CNS it was 67.7%; in the test with SF-539 CNS, 99%; in the test with UACC-257 melanoma, 112%. The growth with M14 melanoma was 95%.
